Compounds with a hit are over-represented: about 7.6% of the library has one in this group of screens.
KCNH2 3.1 block: qHTS for Inhibitors of KCHN2 3.1: Mutant qHTS | AID 720553, 2013 | U2OS KCNH2 3.1, thallium flux FluxOr; hits give low values | Potassium voltage-gated channel subfamily H member 2, brain isoform KCNH2 3.1 (human) | activity change, % (tested at about 1.8 µM) | actives 0.95% (n = 340,000);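 active = maximum activity change below -70%; inconclusive = maximum activity change from -70% to -50%; inactive = maximum activity change above -50%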;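 also: thallium influx rate constant from kinetic fluorescence after stimulation buffer; % is scaled to controls: 0 for no effect and ±100 for the full control effect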
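Thallium flux via FluxOr fluorescence (Red40 quencher, 45 min loading) in U2OS cells virally expressing the KCNH2 3.1 isoform (1.77 x 10^8 /mL virus, overnight at 37 C). Rate constants from 2-min kinetic reads post-stimulation, normalised to positive and negative controls.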
KB-3-1 cytotox: qHTS assay for MDR1-selective chemotherapeutics: Primary screen using the parental adenocarcinoma cell KB-3-1; KB-3-1 viability, CellTiter-Glo ATP luminescence, 72 h; Potency, µM (top dose mostly 46.1 µM), actives largely listed as cytotoxic; actives 1.4% (n = 400,000); AID 1347075, 2019; also: potency is read from the fitted curve at half-maximal effect; % is scaled to controls: 0 for no effect and ±100 for the full control effect; nearly all actives have a fitted effect of over 60% in size
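Luminescent ATP read-out (CellTiter-Glo) measures survival of drug-naive KB-3-1 cells after 72 h compound exposure at 37 °C. Titration series was screened from lowest to highest concentration, with DMSO vehicle plates as background controls.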
KB-V1 MDR tox: qHTS assay for MDR1-selective chemotherapeutics: Primary screen using the drug-selected MDR subline cells KB-V1 | Potency, µM (titrated, usually from 46.1 µM), most hits filed as cytotoxic | KB-V1 MDR cells viability, CellTiter-Glo, 72 h | actives 3.4% (n = 400,000); also: potency is read from the fitted curve at half-maximal effect; % is scaled to controls: 0 for no effect and ±100 for the full control effect; nearly all actives have a fitted effect of over 60% in size
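In this primary screen, KB-V1 cells overexpressing P-gp are incubated with library compounds (lowest to highest concentration) for 72 h at 37 degrees C before a luminescent ATP viability read.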
KCNH2 WT inh: qHTS for Inhibitors of KCHN2 3.1: Wildtype qHTS | U2OS, BacMam KCNH2, thallium flux FluxOr; hits give low values | activity change, % at 1.84 µM | actives 0.37% (n = 340,000) | AID 720551, 2013;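 active = maximum activity change below -70%; inconclusive = maximum activity change between -70% and -50%; inactive = maximum activity change above -50%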; also: % is scaled to controls: 0 for no effect and ±100 for the full control effect
Target sequence (Q12809 whole entry, looked up): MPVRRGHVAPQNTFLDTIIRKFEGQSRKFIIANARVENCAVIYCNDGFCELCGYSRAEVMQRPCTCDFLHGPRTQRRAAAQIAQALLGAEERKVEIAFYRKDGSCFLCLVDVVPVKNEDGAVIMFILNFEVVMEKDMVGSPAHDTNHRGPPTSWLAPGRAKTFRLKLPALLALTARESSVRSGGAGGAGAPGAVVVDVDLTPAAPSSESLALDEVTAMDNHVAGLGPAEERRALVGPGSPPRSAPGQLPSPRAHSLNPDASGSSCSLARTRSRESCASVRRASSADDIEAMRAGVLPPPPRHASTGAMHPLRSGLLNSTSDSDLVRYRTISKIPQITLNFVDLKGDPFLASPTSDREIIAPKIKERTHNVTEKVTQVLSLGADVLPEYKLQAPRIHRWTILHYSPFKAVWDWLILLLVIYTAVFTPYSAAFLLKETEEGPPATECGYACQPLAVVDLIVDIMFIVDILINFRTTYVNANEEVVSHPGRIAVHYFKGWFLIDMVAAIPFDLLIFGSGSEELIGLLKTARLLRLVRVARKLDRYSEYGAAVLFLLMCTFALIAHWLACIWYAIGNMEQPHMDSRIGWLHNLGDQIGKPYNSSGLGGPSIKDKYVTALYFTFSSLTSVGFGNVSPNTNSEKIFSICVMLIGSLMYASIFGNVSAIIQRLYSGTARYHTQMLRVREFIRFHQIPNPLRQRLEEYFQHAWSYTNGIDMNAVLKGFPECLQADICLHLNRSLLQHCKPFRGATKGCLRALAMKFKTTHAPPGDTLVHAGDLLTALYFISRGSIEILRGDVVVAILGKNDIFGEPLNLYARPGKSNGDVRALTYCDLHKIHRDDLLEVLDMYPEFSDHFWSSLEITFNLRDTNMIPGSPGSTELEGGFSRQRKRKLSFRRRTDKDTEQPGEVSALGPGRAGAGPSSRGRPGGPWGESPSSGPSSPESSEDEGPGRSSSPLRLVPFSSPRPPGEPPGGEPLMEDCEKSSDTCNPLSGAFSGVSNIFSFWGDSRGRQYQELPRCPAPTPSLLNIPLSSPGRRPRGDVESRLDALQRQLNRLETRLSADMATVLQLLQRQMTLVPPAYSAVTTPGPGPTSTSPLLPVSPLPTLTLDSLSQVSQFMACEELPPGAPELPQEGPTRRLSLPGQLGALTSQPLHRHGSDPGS
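U2OS cells were transduced with wild-type KCNH2 virus (2.03 x 10^8 / mL) for 4 h at room temperature, then cultured overnight at 37 C. Thallium flux was read with FluxOr dye. Rate constants were normalized to DMSO controls.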
SW480 rerep: A quantitative high throughput screen for small molecules that induce DNA re-replication in SW480 colon adenocarcinoma cells; SW480 DNA re-replication, Hoechst DNA content imaging, 48 h; Potency, µM (top dose mostly 46.1 µM), without a hit: at the top dose re-replication activation, actives largely listed as activators; actives 1.8% (n = 340,000); also: potency is read from the fitted curve at half-maximal effect; % of control where 0% means no effect; nearly all actives have a fitted effect of over 55% in size
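Per well, 250 cells were exposed to pinned compound for 48 hr. Nuclear DNA was visualised with Hoechst (40 min, 37 C) and total object intensity recorded by fluorescence scanning.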
MCF10A rereplic: A quantitative high throughput screen for small molecules that induce DNA re-replication in MCF 10a normal breast cells; MCF 10A DNA re-replication, Hoechst nuclear intensity, 48 h; Potency, µM (highest dose often 46.1 µM), without a hit: at the highest dose activity, positive = re-replication, hits mostly activators; actives 2.9% (n = 350,000); also: potency is read from the fitted curve at half-maximal effect; % of control where 0% means no effect; nearly all actives have a fitted effect of over 50% in size
Numbers without * were called inactive; i = inactive; ? = inconclusive; . = not tested or not shown; [ ] = remark or other dose. Unless noted, calls follow the shape of the dose curve; as a rule, active = well fitted curve in the direction sought with a large enough effect; inconclusive = small, poorly fitted or top-dose-only effect, or another doubt; inactive = no such curve, though single readings can be large; an effect the other way counts as inactive or inconclusive.

SMILES	KCNH2 3.1 block	KB-3-1 cytotox	KB-V1 MDR tox	KCNH2 WT inh	SW480 rerep	MCF10A rereplic
CC(C)c1ccc(N2C(=O)NC(=O)/C(=C/C=C/c3ccco3)C2=O)cc1	7.1	14.6µM*	?	-3.3	?	6.51µM*
COC(=O)C1=C(c2ccc(S(C)(=O)=O)cc2)C[C@@H]2CC[C@H]1N2C(=O)N1CCC(C)CC1	-98.6*	i	i	-14.3	0.2%	2.9%
ClC1=C(Cl)C2(Cl)C(CBr)CC1(Cl)C2(Cl)Cl (stereo not given)	.	.	.	.	-5.8%	18.8µM*
COC(=O)C1=C(c2ccccc2OCc2ccccc2)C[C@@H]2CC[C@H]1N2C(=O)NCCc1ccc(F)cc1	-47.7	?	i	1.2	5.8µM*	11.2%
COC(=O)C1=C(c2ccc(OCc3ccccc3)cc2)C[C@@H]2CC[C@H]1N2C(=O)NCc1ccccc1OC	-6.6	20.6µM*	?	-7.1	.	.
CC(=O)O[C@@]12CO[C@@H]1C[C@@H](O)[C@@]1(C)C(=O)[C@H](O)C3=C(C)[C@@H](OC(=O)[C@H](O)[C@@H](NC(=O)c4ccccc4)c4ccccc4)C[C@@](O)([C@@H](OC(=O)c4ccccc4)C12)C3(C)C (stereo not given in full)	9.3	0.0103µM*	i	1.0	8.2µM*	?
C=C(C)[C@@H]1CC[C@]2(C(=O)O)CC[C@]3(C)C(CCC4[C@@]5(C)CC[C@H](O)C(C)(C)C5CC[C@]43C)C12 (stereo not given in full)	-6.9	?	i	0.7	?	?
COC(=O)C1=C(c2cccc(OC)c2OC)C[C@@H]2CC[C@H]1N2C(=O)NCCO	-1.1	i	?	5.3	7.7%	3.3%
Cc1cccc(N2CCc3c2nc2ccccc2c3N)c1	-18.1	?	?	13.3	24.4%	14.6µM*
CN1CCc2c(C#N)c(Cl)nc(Cl)c2C1	11.4	i	?	.	2.31µM*	?
CC(C)c1ccc(Oc2cccc3c2S(=O)(=O)N(C2CCCC2)CC(COCc2ccccc2)O3)cc1 (stereo not given)	-4.3	i	i	-2.2	-13.2%[9.22 µM]	-52.0%
CC1=NN(c2ccccc2)C(=O)C1/C=C1\C(=O)NC(=O)N(c2cc(C)cc(C)c2)C1=O (stereo not given)	2.2	i	i	-2.1	3.6%	0.2%
COc1ccc(C(C)=O)cc1COC(=O)c1ccc2ccccc2n1	2.8	i	i	1.1	2.2%	-35.4%
CN1C(=O)C(O)N=C(c2ccccc2)c2cc(Cl)ccc21 (stereo not given)	.	.	.	.	-11.0%	2.4%
CC(=NCc1ccc(F)cc1)c1c(O)n(C)c(=O)n(C)c1=O	1.1	5.8µM*	?	-2.8	-14.8%	?
Cc1cc(-c2ccccc2)cc(C)[n+]1Cc1ccccc1	5.7	5.8µM*	i	-1.9	-18.4%[9.22 µM]	-14.3%
O=C(COc1ccccc1)N1CCN(C/C=C/c2ccccc2)CC1	-10.3	i	16.4µM*	6.0	13.9%	2.3%
CCCCCCn1c(=O)c(C(=O)Nc2ncccc2O)c(O)c2ccccc21	-10.8	7.31µM*	?	1.1	-2.6%	-7.3%
Cc1cccc(C2=NCC(=O)N(CC(=O)NCc3ccco3)c3sc4c(c32)CCCC4)c1	-9.5	i	23.1µM*	7.6	1.0%	-1.0%
COc1ccc(-n2c(/C=C\c3ccccc3F)nc3ccccc3c2=O)c(OC)c1	.	i	i	.	.	.
C=CCn1c(O)c(C(CC)=Nc2cc(OC)ccc2OC)c(=O)[nH]c1=O	13.7	i	?	-3.8	-22.5%	20.0%
CCN(CC)C(=O)c1ccc2c(c1)C1C(Cl)C(Sc3ccccc3[N+](=O)[O-])CC1C(C(=O)O)N2 (stereo not given)	1.2	2.59µM*	i	0.2	-0.6%	1.1%
Cc1ccc(-n2c(/C=C/c3cccc4ccccc34)nc3ccccc3c2=O)cc1	.	i	i	.	.	.
CCC1(CC)C(=O)NC(=O)N(C)C1=O	.	.	.	.	-1.0%	5.0%

Screening results (PubChem BioAssay)
